Tb PGK inh: T. brucei PGK inhibition. PGK/GAPDH coupled, Kinase-Glo luminescence, 60 min. Potency, µM (highest dose often 57.5 µM), for inactives: at the top dose activity change, negative = inhibition, actives largely listed as inhibitors. actives 0.043% (n = 380,000); note: % is set by controls: 0 for no effect and ±100 for the full control effect; nearly all actives have a fitted effect of over 60% in size
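Luminescent ATP detection (Kinase-Glo Plus) follows a 60-minute room-temperature incubation, with wells lacking PGK as controls. Buffer: 100 mM TEA (pH 7.6), 5 mM MgCl2, 0.01% Tween-20. Coupling enzyme GAPDH (100 nM final) supplies unstable 1,3-BPG in-well.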
RECQ1 inh: RECQ1 (human) helicase inhibition. P46063. RECQ1 DNA unwinding, red fluorescence kinetic read. Potency, µM (series often up to 57.3 µM), for the others: at the highest dose activity, negative = inhibition, usual class: inhibitors. actives 0.54% (n = 240,000);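 note: plate controls were vehicle for no effect and no enzyme for full effect; nearly all actives have a fitted effect of over 30% in size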
Target sequence (P46063 whole entry, looked up): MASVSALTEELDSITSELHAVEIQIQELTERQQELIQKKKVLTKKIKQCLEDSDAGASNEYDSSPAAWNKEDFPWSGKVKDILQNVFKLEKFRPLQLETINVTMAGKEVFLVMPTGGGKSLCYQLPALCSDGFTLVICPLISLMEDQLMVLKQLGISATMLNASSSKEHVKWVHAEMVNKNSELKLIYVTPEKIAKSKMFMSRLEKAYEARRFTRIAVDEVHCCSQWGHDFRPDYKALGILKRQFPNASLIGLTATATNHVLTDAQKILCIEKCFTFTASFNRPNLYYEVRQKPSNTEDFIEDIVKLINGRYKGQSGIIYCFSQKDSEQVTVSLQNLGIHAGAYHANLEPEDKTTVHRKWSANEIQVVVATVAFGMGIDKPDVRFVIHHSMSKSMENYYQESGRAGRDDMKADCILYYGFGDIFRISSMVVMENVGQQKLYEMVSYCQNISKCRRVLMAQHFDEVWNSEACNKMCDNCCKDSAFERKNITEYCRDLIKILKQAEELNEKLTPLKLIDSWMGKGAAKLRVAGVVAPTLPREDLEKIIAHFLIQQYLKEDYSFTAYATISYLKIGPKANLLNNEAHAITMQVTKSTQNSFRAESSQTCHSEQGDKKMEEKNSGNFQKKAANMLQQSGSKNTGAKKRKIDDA
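50 nM RECQ1T1 preincubated 15 min with compound in Tris pH 8.0 buffer with MgCl2, DTT, Tween-20 and 2.5 ug/ml poly(dI-dC); started with 200 nM TAMRA/BHQ-2 forked duplex and 2 mM ATP. Unwinding read as fluorescence (525/598 nm), two reads 2 h apart.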
FEN1 inh-1: inhibitors of human flap endonuclease 1. AID 588795. Recombinant FEN1 flap cleavage, fluorescence, 15 min. actives 0.35% (n = 390,000). Potency, µM (series often up to 114 µM), without a hit: at the highest dose activity change, negative = inhibition, hits mostly inhibitors; note: % is set by controls: 0 for no effect and ±100 for the full control effect; nearly all actives have a fitted effect of over 65% in size
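Compounds are tested as a concentration series against 10 nM FEN1; after a 15 min room-temperature preincubation, 50 nM substrate starts cleavage, with plate reads at 0 and 15 min. Normalized responses are fitted by a Hill equation.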
APE1 inh: APE1 (human) endonuclease inhibition; P27695; recombinant APE1, TAMRA/BHQ-2 abasic DNA cleavage fluorescence; Potency, µM (titrated, usually from 65.8 µM), without a hit: top-dose activity change, negative = inhibition, hits mostly inhibitors; actives 0.35% (n = 350,000);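 note: plate controls were vehicle for no effect and reference inhibitor for full effect; nearly all actives have a fitted effect of over 55% in size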
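Substrate: short duplex with […] THF abasic site, 5'-TAMRA and 3'-BHQ-2, 50 nM final. APE1 at 0.75 nM, preincubated 15 min RT with compound. Fluorescence increase from first to third read measured activity.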
BLM helicase inh: blocks DNA unwinding by human BLM helicase; P54132; actives 0.2% (n = 350,000); Potency, µM (doses to about 56.1 µM), without a hit: top-dose activity change, negative = inhibition, hits mostly inhibitors; recombinant BLM DNA unwinding, fluorescence dequenching;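 note: plate controls were vehicle for no effect and no enzyme for full effect; nearly all actives have a fitted effect of over 35% in size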
FEN1 inh-2: confirmation of human FEN1 inhibitors | shares compounds with FEN1 inh-1 | FEN1 flap cleavage, TAMRA/BHQ2 fluorogenic DNA substrate | Potency, µM, actives largely listed as inhibitors | actives 79% (n = 880); note: nearly all actives have a fitted effect of over 60% in size
* marks the source's active call; other numbers are inactive results. Compounds with a hit are over-represented: about 0.74% of the library has one in this group of screens. Calls come from the whole dose curve; as a rule, active = well fitted curve in the direction sought with a large enough effect; inconclusive = small, poorly fitted or top-dose-only effect, or another doubt; inactive = no such curve, though single readings can be large; an effect the other way counts as inactive or inconclusive. Potency is the fitted concentration of half-maximal effect.

What do the screens show for `OCCCNc1c2ccccc2nc2ccccc12`?
Tb PGK inh: inactive; FEN1 inh-1: 22µM*; APE1 inh: 17µM*; BLM helicase inh: 131%; FEN1 inh-2: 21*

How did Nc1nccnc1C(=O)OCC(=O)Nc1ccc2[nH]c(=O)[nH]c2c1 do in these assays?
Tb PGK inh: -8%; FEN1 inh-1: inconclusive; APE1 inh: -1%; FEN1 inh-2: inconclusive

How did CCSc1nnc(NC(=O)[C@@H](NC(=O)c2cc(OC)cc(OC)c2)C(C)C)s1 do in these assays?
Tb PGK inh: -6%; RECQ1 inh: -4%; FEN1 inh-1: 2%; APE1 inh: -5%; BLM helicase inh: -2%

Results for O=C(COC(=O)c1ccccc1)Nc1ccc2[nH]c(=O)[nH]c2c1 ?
Tb PGK inh: 0%; FEN1 inh-1: -5%; APE1 inh: -3%

How did O=C(CCCN1C(=O)/C(=C/c2cccs2)SC1=S)NNC(=O)c1ccc(F)cc1 do in these assays?
Tb PGK inh: inactive; RECQ1 inh: -18%; FEN1 inh-1: 21%; APE1 inh: 6%; BLM helicase inh: -1%

What do the screens show for `O=C1CN(C(=O)COc2ccc(Cl)cc2Cl)C(c2ccccc2)c2cc(F)ccc2N1` (stereo not given)?
Tb PGK inh: inactive; FEN1 inh-1: -2%; BLM helicase inh: -10%

How did O=C(COc1ccc(S(=O)(=O)N2CCOCC2)cc1)N1CCOCC1 do in these assays?
Tb PGK inh: -3%; FEN1 inh-1: -2%; APE1 inh: -9%

Results for O=C(C1=NN[C@@H]2C(=O)N(c3cccc(F)c3)C(=O)[C@H]12)C(c1ccccc1)c1ccccc1 ?
Tb PGK inh: -1%; RECQ1 inh: -6%; FEN1 inh-1: 10%; APE1 inh: 14%; BLM helicase inh: -2%

Results for COc1cc(/C=C2\SC(=S)N(NC(=O)c3ccc(O)c(OC)c3)C2=O)ccc1O ?
Tb PGK inh: -19%; FEN1 inh-1: inconclusive; APE1 inh: 1%; BLM helicase inh: -14%; FEN1 inh-2: 43*

What do the screens show for `O=C(COC(=O)CCC(=O)c1ccc(F)cc1)NCc1ccc(Cl)cc1`?
Tb PGK inh: 13%; FEN1 inh-1: -12%; APE1 inh: 10%

Results for COc1cc(/C=C2\SC(=S)N(NC(=O)c3ccccc3OC)C2=O)ccc1O ?
Tb PGK inh: -23%; FEN1 inh-1: inconclusive; APE1 inh: -16%; BLM helicase inh: inconclusive; FEN1 inh-2: inconclusive

Results for CCOc1cc(S(=O)(=O)Nc2cc(C)cc(C)c2)ccc1Cl ?
Tb PGK inh: inactive; RECQ1 inh: -9%; FEN1 inh-1: -8%; APE1 inh: 0%; BLM helicase inh: -12%

How did O=C(COC(=O)c1ccc([N+](=O)[O-])s1)Nc1ccccc1 do in these assays?
Tb PGK inh: -4%; RECQ1 inh: inactive; FEN1 inh-1: -18%; APE1 inh: inconclusive; BLM helicase inh: -7%; FEN1 inh-2: 21*

What do the screens show for `O=C(COC(=O)c1ccc([N+](=O)[O-])o1)Nc1ccc2c(c1)OCO2`?
Tb PGK inh: 7%; FEN1 inh-1: inconclusive; APE1 inh: -37%; FEN1 inh-2: 19*

Results for COc1cc(/C=C2\SC(=S)N(NS(=O)(=O)c3ccc(C)cc3)C2=O)ccc1O ?
Tb PGK inh: -14%; RECQ1 inh: 22µM*; FEN1 inh-1: -26%; APE1 inh: -11%; BLM helicase inh: -17%; FEN1 inh-2: 67*

What do the screens show for `COc1ccc(/C=N/NC(=O)c2[nH]c3ccc(Cl)cc3c2-c2ccccc2)c(C(=O)O)c1OC`?
Tb PGK inh: -14%; FEN1 inh-1: inconclusive; APE1 inh: -4%; BLM helicase inh: -7%; FEN1 inh-2: 38*

How did CN1\C(=C/C=C/C=C/C=[N+](C)C)C(C)(C)c2ccccc21 do in these assays?
Tb PGK inh: inconclusive; RECQ1 inh: 25µM*; FEN1 inh-1: 89µM*; APE1 inh: inconclusive; BLM helicase inh: 28µM*; FEN1 inh-2: 85*

What do the screens show for `Cc1ccccc1NC(=O)CN1C(=O)N/C(=C\c2ccccc2OCc2ccc(C(=O)O)cc2)C1=O`?
Tb PGK inh: inconclusive; FEN1 inh-1: inconclusive; APE1 inh: inconclusive; BLM helicase inh: -18%; FEN1 inh-2: 85*

Results for c1ccc2c(NCCc3c[nH]c4ccccc34)c3ccccc3nc2c1 ?
Tb PGK inh: inactive; FEN1 inh-1: inconclusive; APE1 inh: inconclusive; BLM helicase inh: 6%; FEN1 inh-2: 21*

Results for O=C(COC(=O)c1ccc([N+](=O)[O-])o1)NCc1ccccc1 ?
Tb PGK inh: -8%; FEN1 inh-1: inconclusive; APE1 inh: -11%; FEN1 inh-2: 13*

What do the screens show for `CCOc1cc(-c2ccc3c(c2)OCO3)cc(=[O+]CC)c2c(C)oc(C)c12`?
FEN1 inh-1: 45µM*; FEN1 inh-2: inconclusive

Results for Cc1cccc(NC(=O)CN2C(=O)N/C(=C\c3ccccc3OCc3ccc(C(=O)O)cc3)C2=O)c1 ?
Tb PGK inh: -7%; FEN1 inh-1: inconclusive; APE1 inh: 77%; BLM helicase inh: -10%; FEN1 inh-2: 76*

Results for Cc1cc(NC(=O)CSc2cn(CCNC(=O)c3ccccc3)c3ccccc23)no1 ?
Tb PGK inh: 7.1µM*; RECQ1 inh: -6%; FEN1 inh-1: 32µM*; APE1 inh: -4%; BLM helicase inh: -3%; FEN1 inh-2: 67*

Results for N#Cc1c(-c2ccccc2)nc(SCC(=O)N(c2ccccc2)c2ccccc2)[nH]c1=O ?
Tb PGK inh: 3%; RECQ1 inh: -8%; FEN1 inh-1: -5%; APE1 inh: 25%; BLM helicase inh: -13%

How did Cc1ccc(NC(=O)c2cc(-c3cccs3)nc3ccccc23)c(C)c1 do in these assays?
Tb PGK inh: -12%; FEN1 inh-1: -36%; BLM helicase inh: -2%

What do the screens show for `CCOC(=O)C1=C(O)C(=O)C(C(=O)OCC)C1` (stereo not given)?
Tb PGK inh: -4%; FEN1 inh-1: 4.5µM*; FEN1 inh-2: 8.5*

What do the screens show for `O=C(NCCCN1CCCC1)c1cc2c(Cl)nc3ccccc3c2s1`?
Tb PGK inh: 4%; RECQ1 inh: inactive; FEN1 inh-1: 40µM*; APE1 inh: 6%; BLM helicase inh: 136%; FEN1 inh-2: 38*

What do the screens show for `COc1ccc(-c2cc(=Nc3c(C)n(C)n(-c4ccccc4)c3=O)c3ccccc3o2)cc1`?
Tb PGK inh: -2%; RECQ1 inh: -4%; FEN1 inh-1: inconclusive; APE1 inh: -6%; BLM helicase inh: 6%

High-throughput results as filed in PubChem.
